About 79,000 compounds went through this panel and 15% of them were active in at least one assay; those are over-represented in the sample as a whole. A number with no mark means an inactive call. Active and inactive are the calls of the source. Cut-off read from the data, not from the text of the source: active = growth inhibition above about 70%; inactive = the rest.

A short description of the first experiment: NCI Yeast Anticancer Drug Screen. Data for the rad50 strain (AID 155).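 Note: 0% = growth of vehicle-only cultures of the same strain.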 Conditions: S. cerevisiae rad50 strain growth inhibition; at 50.0 µM; active compounds read high. In outline: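 Relative growth inhibition (compound vs vehicle) was measured in yeast with a defined repair-gene alteration.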
Turning to `O=[N+]([O-])c1ccc(-c2nnc(C34CC5CC(CC(C5)C3)C4)o2)cc1`, the growth inhibition was -26.7%.

Turning to `Clc1cccc(Cl)c1C1SCc2nc3ncccc3n21` (stereo not given), the growth inhibition was 14.1%.

As for `COc1c2ccoc2c(OC)c2oc(=O)ccc12`, the growth inhibition was 13.3%.

On to `N#Cc1cccc(O)c1`, for which the growth inhibition was -3.45%.

As for `CCOC(=O)c1c(SC(=O)c2ccc(C(C)(C)C)cc2)n(-c2ccccc2)c(=S)n(-c2ccccc2)c1=O`, the growth inhibition was 31.1%.

With `CCOC(=O)/C=C/c1ccc(OCC)cc1`, the growth inhibition is -2.4%.

For the compound `O=C(c1ccc(F)cc1)c1ccc2ccccc2c1C(=O)O`, the growth inhibition is 4.4%.

On to `CC(=O)O[C@H]1CC[C@@]2(C)[C@@H](CC[C@@H]3[C@@H]2CC[C@]2(C)[C@@H](C(=O)CCC(F)(F)F)CC[C@@H]32)C1`, for which the growth inhibition was 16.9%.

As to `Nc1cc(=O)[nH]c(NCCCC(N)C(=O)O)n1` (stereo not given), the growth inhibition is 5.95%.

Take `O=[N+]([O-])c1cc(Br)c2ccccc2c1`: the growth inhibition was 6.7%.

As for `Cc1ccc(-n2cnc3c(Cl)ncnc32)cc1[N+](=O)[O-]`, the growth inhibition was -4.05%.

Turning to `C/C(=N\NC(=S)NC(C)C)c1nc2ncccc2[nH]1`, the growth inhibition was -14.5%.

Consider `Cc1ccc(COC(=O)Nc2ccc(C)c(NC(=O)OCc3ccc(C)cc3)c2)cc1`, for which the growth inhibition is 14.4%.

In the case of `NCCSS(=O)(=O)CCN`, the growth inhibition is -17.4%.

For `CN(/N=C/c1ccccc1)c1nnnn1-c1ccccc1`, the growth inhibition was 3.2%.

Consider `CCOC(CCCl)c1ccc(C)cc1` (stereo not given), for which the growth inhibition is -25.2%.

Regarding `CCOc1cc(N)nc(N)n1`, the growth inhibition is 13.1%.

With `O=C1CSC(c2ccc(Br)cc2)N1c1nncs1` (stereo not given), the growth inhibition is -2.75%.

Take `O/N=C1\CCCCC1C(NO)c1ccccc1` (stereo not given): the growth inhibition is 2.4%.

For the compound `CN(/N=C/c1cccs1)c1ccc([N+](=O)[O-])cc1[N+](=O)[O-]`, the growth inhibition was -24.7%.

For the compound `CN(C)CC1OCCc2ccccc21` (stereo not given), the growth inhibition was 10.1%.

In the case of `C/C(=N\N=Nc1ccc(N(C)C)cc1)c1ccccc1`, the growth inhibition is 1.6%.

Take `NC(=S)NNC(=S)NC(=O)c1ccco1`: the growth inhibition was -39.8%.

`O=C1CCN2CCC(=O)c3c2c(cc2ccccc32)N1`: the growth inhibition was 6.25%.

For `CC1(C)C(=O)N2c3ccccc3C3(CC(N4C(=O)c5ccccc5C4=O)C(=O)O3)C2N1C(=O)OCc1ccccc1` (stereo not given), the growth inhibition was 26.1%.

For the compound `O=C(Nc1ccc([N+](=O)[O-])cc1)Nc1nccnn1`, the growth inhibition was 5.15%.

For the compound `CN(NC(=O)CCCl)C1=NCCN1`, the growth inhibition is 5.15%.

Regarding `Cc1cc(N=Nc2ccc(N=Nc3ccc(S(=O)(=O)O)cc3)cc2)cc(C(=O)O)c1O`, the growth inhibition is 12%.

For the compound `O=[N+]([O-])c1cc(Cl)c(Cl)c(Cl)c1Cl`, the growth inhibition was 17.1%.

`O=C1C(c2ccccc2)C(c2ccccc2)C(c2ccccc2)C1c1ccccc1` (stereo not given): the growth inhibition was 52%.

For the compound `O=[N+]([O-])c1ccc(-c2ccccc2CO)cc1`, the growth inhibition was -9.55%.

With `CCCC(O)C(=O)C(CCC)N(CC)CC` (stereo not given), the growth inhibition was 2.5%.

As to `O=C(NCCNc1ccccc1)C12CC3CC(CC(C3)C1)C2`, the growth inhibition is -4.2%.

On to `Clc1ccc([I+]c2ccc(Cl)cc2)cc1`, for which the growth inhibition is 96.2% (active).

For the compound `[N-]=[N+]=NS(=O)(=O)CCc1ccc(Cl)cc1`, the growth inhibition is 4.55%.

For `CCCCC(CC)C(C(C)=O)N(C)C` (stereo not given), the growth inhibition was 33.1%.

Consider `CCC1(C)CC(C)(C)c2ccc(C)cc21` (stereo not given), for which the growth inhibition is -0.8%.

For the compound `Brc1cccc2c(SCCCCCCSc3c4ccccc4nc4c(Br)cccc34)c3ccccc3nc12`, the growth inhibition was 3.1%.

With `O=C(O)c1[nH]ncc1[N+](=O)[O-]`, the growth inhibition is 24.1%.

In the case of `O=C(O)CCBr`, the growth inhibition was 8.1%.

A short description of the next experiment: NCI Yeast Anticancer Drug Screen. Data for the mec2-1 strain (AID 157). Conditions: S. cerevisiae mec2-1 strain, at 50.0 µM, active compounds read high. In a few lines: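 Vehicle-treated cultures served as reference for growth inhibition of compound-exposed mec2-1 yeast.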
`O=[N+]([O-])c1ccc(-c2nnc(C34CC5CC(CC(C5)C3)C4)o2)cc1`: the growth inhibition is -1.2%.

Turning to `Clc1cccc(Cl)c1C1SCc2nc3ncccc3n21` (stereo not given), the growth inhibition was 16.6%.

Take `COc1c2ccoc2c(OC)c2oc(=O)ccc12`: the growth inhibition was -23.6%.

Turning to `N#Cc1cccc(O)c1`, the growth inhibition is -10.7%.

For `CCOC(=O)c1c(SC(=O)c2ccc(C(C)(C)C)cc2)n(-c2ccccc2)c(=S)n(-c2ccccc2)c1=O`, the growth inhibition is 0.55%.

`CCOC(=O)/C=C/c1ccc(OCC)cc1`: the growth inhibition is 2.55%.

For the compound `O=C(c1ccc(F)cc1)c1ccc2ccccc2c1C(=O)O`, the growth inhibition was 7.65%.

On to `CC(=O)O[C@H]1CC[C@@]2(C)[C@@H](CC[C@@H]3[C@@H]2CC[C@]2(C)[C@@H](C(=O)CCC(F)(F)F)CC[C@@H]32)C1`, for which the growth inhibition is 20.9%.

For `Nc1cc(=O)[nH]c(NCCCC(N)C(=O)O)n1` (stereo not given), the growth inhibition was 8.8%.

Turning to `O=[N+]([O-])c1cc(Br)c2ccccc2c1`, the growth inhibition was 4.9%.

Turning to `Cc1ccc(-n2cnc3c(Cl)ncnc32)cc1[N+](=O)[O-]`, the growth inhibition is 12.3%.

Turning to `C/C(=N\NC(=S)NC(C)C)c1nc2ncccc2[nH]1`, the growth inhibition was -17.6%.

For `Cc1ccc(COC(=O)Nc2ccc(C)c(NC(=O)OCc3ccc(C)cc3)c2)cc1`, the growth inhibition is -1.15%.

With `NCCSS(=O)(=O)CCN`, the growth inhibition is -4.6%.

On to `CN(/N=C/c1ccccc1)c1nnnn1-c1ccccc1`, for which the growth inhibition is -5.7%.

As for `CCOC(CCCl)c1ccc(C)cc1` (stereo not given), the growth inhibition was -42.2%.

In the case of `CCOc1cc(N)nc(N)n1`, the growth inhibition was -10.3%.

In the case of `O=C1CSC(c2ccc(Br)cc2)N1c1nncs1` (stereo not given), the growth inhibition is 19.6%.

`O/N=C1\CCCCC1C(NO)c1ccccc1` (stereo not given): the growth inhibition was -4.25%.

On to `CN(/N=C/c1cccs1)c1ccc([N+](=O)[O-])cc1[N+](=O)[O-]`, for which the growth inhibition was -25.5%.

Take `CN(C)CC1OCCc2ccccc21` (stereo not given): the growth inhibition is 2.9%.

As for `C/C(=N\N=Nc1ccc(N(C)C)cc1)c1ccccc1`, the growth inhibition is -3.3%.

On to `NC(=S)NNC(=S)NC(=O)c1ccco1`, for which the growth inhibition was 5.55%.

For `O=C1CCN2CCC(=O)c3c2c(cc2ccccc32)N1`, the growth inhibition is -15.8%.

Consider `CC1(C)C(=O)N2c3ccccc3C3(CC(N4C(=O)c5ccccc5C4=O)C(=O)O3)C2N1C(=O)OCc1ccccc1` (stereo not given), for which the growth inhibition is 13.8%.

As for `O=C(Nc1ccc([N+](=O)[O-])cc1)Nc1nccnn1`, the growth inhibition was -13.1%.

With `CN(NC(=O)CCCl)C1=NCCN1`, the growth inhibition is -4.6%.

As to `Cc1cc(N=Nc2ccc(N=Nc3ccc(S(=O)(=O)O)cc3)cc2)cc(C(=O)O)c1O`, the growth inhibition was -9.4%.

Regarding `O=[N+]([O-])c1cc(Cl)c(Cl)c(Cl)c1Cl`, the growth inhibition was 3.4%.

As to `O=C1C(c2ccccc2)C(c2ccccc2)C(c2ccccc2)C1c1ccccc1` (stereo not given), the growth inhibition was 1.05%.

In the case of `O=[N+]([O-])c1ccc(-c2ccccc2CO)cc1`, the growth inhibition is -10.2%.

On to `CCCC(O)C(=O)C(CCC)N(CC)CC` (stereo not given), for which the growth inhibition was -6.85%.

On to `O=C(NCCNc1ccccc1)C12CC3CC(CC(C3)C1)C2`, for which the growth inhibition is 1.35%.

Regarding `Clc1ccc([I+]c2ccc(Cl)cc2)cc1`, the growth inhibition is 95.5% (active).

Consider `[N-]=[N+]=NS(=O)(=O)CCc1ccc(Cl)cc1`, for which the growth inhibition is -3.95%.

Consider `CCCCC(CC)C(C(C)=O)N(C)C` (stereo not given), for which the growth inhibition was -9.45%.

Regarding `CCC1(C)CC(C)(C)c2ccc(C)cc21` (stereo not given), the growth inhibition was -2.75%.

For the compound `Brc1cccc2c(SCCCCCCSc3c4ccccc4nc4c(Br)cccc34)c3ccccc3nc12`, the growth inhibition was -16.1%.

On to `O=C(O)c1[nH]ncc1[N+](=O)[O-]`, for which the growth inhibition is -4.85%.

In the case of `O=C(O)CCBr`, the growth inhibition is -10.1%.

Values taken from PubChem BioAssay (NCI).
